Screening results: PubChem, The Scripps Research Institute Molecular Screening Center
Most compounds without a hit are left out; they make up all but 3.4% or so of the library.
GPR151 activ: human GPR151 activation | activation, % at 11.2 µM | Q8TDV0 | PathHunter beta-arrestin GPR151 cells, luminescence | actives 1% (n = 650,000); in the data active = activation above about 4.9%;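 also: 0% = median of compound wells and 100% = cells with positive control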
FBW7 activator: activators of human E3 ligase FBW7; actives 0.13% (n = 650,000); AID 1259310; AlphaScreen FBW7–phospho-cyclin E peptide binding, activator screen; Q969H0; normalized activity (activation), % at 26.1 µM; in the data active = normalized activity above about 1.9%;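 also: purified mutant Fbw7 with reduced substrate affinity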
Target sequence (Q969H0 whole entry, looked up): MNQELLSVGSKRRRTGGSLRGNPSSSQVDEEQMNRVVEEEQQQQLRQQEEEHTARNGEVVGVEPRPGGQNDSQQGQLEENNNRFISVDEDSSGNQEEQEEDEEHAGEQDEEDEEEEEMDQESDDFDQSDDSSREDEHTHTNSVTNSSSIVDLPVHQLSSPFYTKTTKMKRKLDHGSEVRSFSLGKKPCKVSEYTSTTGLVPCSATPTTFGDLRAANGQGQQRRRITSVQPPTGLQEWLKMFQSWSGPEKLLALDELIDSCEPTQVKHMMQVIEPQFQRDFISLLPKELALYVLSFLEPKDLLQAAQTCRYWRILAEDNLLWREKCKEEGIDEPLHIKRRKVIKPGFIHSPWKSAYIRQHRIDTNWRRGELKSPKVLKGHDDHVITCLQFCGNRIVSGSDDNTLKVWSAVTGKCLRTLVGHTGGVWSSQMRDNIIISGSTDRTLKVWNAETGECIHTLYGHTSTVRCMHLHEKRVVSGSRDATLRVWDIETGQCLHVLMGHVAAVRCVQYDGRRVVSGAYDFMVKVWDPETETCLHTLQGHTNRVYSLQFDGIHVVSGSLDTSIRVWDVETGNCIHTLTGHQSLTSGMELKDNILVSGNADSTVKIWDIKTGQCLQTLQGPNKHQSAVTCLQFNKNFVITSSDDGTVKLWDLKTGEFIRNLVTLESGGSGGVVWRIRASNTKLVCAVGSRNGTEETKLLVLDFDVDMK
MITF inh: blocks human microphthalmia-associated transcription factor | O75030 | AlphaScreen MITF homodimerization, bead proximity signal | inhibition, % at 2.6 µM | actives 0.91% (n = 650,000); in the data active = inhibition above about 50%;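 also: 0% = vehicle wells with protein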
TEAD-YAP inh: TEAD-YAP interaction inhibition. inhibition, % at 9.12 µM. AID 1259422. actives 1.4% (n = 640,000). HEK-TIYL cells, TEAD-Gal4/YAP UAS-luciferase luminescence; in the data active = inhibition above about 32%;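 also: 0% = median of test compound wells and 100% = reference inhibitor wells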
MITF inh conf: human MITF inhibition, confirmation. shares compounds with MITF inh. AlphaScreen MITF homodimerization, biotin/His-MITF beads. inhibition, % at 2.6 µM. actives 16% (n = 4,700). AID 1259372;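 active = inhibition above a cutoff derived from the DMSO control wells, cut at about 28% in these data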;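 also: 0% = MITF dimer wells with DMSO only; inhibitors lower the bead chemiluminescence by keeping MITF from dimerizing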
AlphaScreen DR: counter-screen: compounds optically interfering with AlphaScreen; AID 1259373; shares compounds with MITF inh; actives 6% (n = 480); AlphaScreen optical interference counterscreen, cell-free; IC50, µM; call rule not given here
AlphaScreen intf2: optically interferes with AlphaScreen signal. inhibition, % at 2.6 µM. LysRS AlphaScreen counterscreen, signal interference, triplicate. shares compounds with MITF inh. actives 7.6% (n = 4,700);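 active = inhibition above a cutoff derived from the DMSO control wells, cut at about 30% in these data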
* hit, by the source's call; . = no result shown; ! = a repeat was not active.

SMILES	GPR151 activ	FBW7 activator	MITF inh	TEAD-YAP inh	MITF inh conf	AlphaScreen intf2	others
O=C(Nc1ccc(N2CCOCC2)cc1)c1ccc2nc(-c3cccs3)sc2c1	1	0	55*	1	57*	5	AlphaScreen DR=>7.8
CCS(=O)(=O)N1CCc2ccc(NS(=O)(=O)Cc3ccccc3F)cc2C1	0	1	75*	17	-3	4
CCc1ccc(CN2CCN(C3CCC(C)CC3)CC2)cc1 (configuration not stated)	0	0	69*	-4	0	5
CCCCn1c(SCc2ccc([N+](=O)[O-])cc2)nc2ccsc2c1=O	2	0	86*	4	-2	1
COc1ccc(C(C)=O)cc1CSc1ncnc2sccc12	0	0	13	-9	.	.
CCN(CC)S(=O)(=O)c1cc(NS(=O)(=O)c2ccc(Cl)cc2F)ccc1C	3	1	23	-1	.	.
c1ccc(Oc2cccc(OCCCCN3CCNCC3)c2)cc1	-1	0	77*	-16	3	13
Cc1ccc(S(=O)(=O)C2(C(=O)Nc3ccc(Br)cc3F)CC2)cc1	0	0	2	-1	.	.
CCN1C(C(=O)c2ccccc2)=C(NC(=O)c2ccc(C)cc2)c2ccccc2S1(=O)=O	-1	0	54*	-1	-1	0
COc1ccc(OC)c(CN2CCN(Cc3cccc(Cl)c3)CC2)c1	-1	0	73*	-2	7	9
O=[N+]([O-])c1cc(C=Nc2ccc(N3CCOCC3)cc2)c(O)c([N+](=O)[O-])c1	0	-2	75*	3	83*	-3	AlphaScreen DR=>6.5
Cc1cc(OCC(=O)Nc2ccc(-c3nc4cc(C(C)C)ccc4o3)cc2)cc(C)c1Cl	-1	0	20	6	.	.
COc1ccc(S(=O)(=O)N(Cc2cc3ccc(C)cc3[nH]c2=O)CC2CCCO2)cc1 (configuration not stated)	-1	0	69*	12	10	17
c1ccc(-c2cc3c(NCCCN4CCOCC4)ncnc3s2)cc1	-1	0	61*	-7	-1	-3
COc1ccccc1C(c1ccc(C)o1)c1ccc(C)o1	4	0	3	-4	.	.
CCc1cccc(OCCCNC(C)CC)c1 (configuration not stated)	-1	0	82*	12	14	8
C/C(CCS(=O)(=O)c1ccc(Cl)c(Cl)c1)=N\NC(N)=S	1	0	-1	-1	.	.
O=C1c2ccccc2-c2onc3c(N4CCCCC4)cc(Nc4ccccc4)c1c23	-1	0	40	7	.	.
COc1ccc(-n2c(C)nc3cc(C(=O)NCCc4ccc(OC)c(OC)c4)ccc32)cc1	0	0	-26	-20	.	.
CCc1c(C)sc(NC(=O)/C=C/c2c(F)cccc2Cl)c1C(N)=O	0	1	15	-30	.	.
CCS(=O)(=O)N1CCc2ccc(NS(=O)(=O)C(C)C)cc2C1	-1	0	-4	-2	.	.
COc1ccc(NC(=O)CC(C(=O)O)N(C)C)c(OC)c1 (configuration not stated)	-1	0	23	2	.	.
COc1cc(OC)cc(C(=O)N2CCN(C3CCCCCC3)CC2)c1	2	0	59*	0	0	12
COc1cccc(-c2nc(C3CCN(C(C)=O)CC3)n3ccc(Cl)cc23)c1	0	0	77*	2	7	13
COc1ccc(C[C@@H]2NC(=O)[C@H]3CN(C(=O)NC4CCCCC4)CCN3C2=O)cc1	1	1	73*	7	62*	-4	AlphaScreen DR=>6.5
SMILES	GPR151 activ	FBW7 activator	MITF inh	TEAD-YAP inh	MITF inh conf	AlphaScreen intf2	others
CCOC(=O)C1=C(C)N=c2s/c(=C\c3cc(Cl)c(OC)c(OC)c3)c(=O)n2C1c1ccc(OCC)cc1 (configuration not stated)	0	0	51*	-2	-9	-7
Nc1nnc(SCC(=O)N2CCCC2)s1	-1	0	8	4	.	.
COc1cc(CN2CCN(S(=O)(=O)c3ccccc3)CC2)ccc1OCc1ccccc1	1	0	36	6	.	.
COc1cc2nc(-c3ccc(N4CCOCC4)nc3)nc(Nc3ccc(Oc4ccccc4)cc3)c2cc1OC	0	0	-5	24	.	.
O=C(O)Cc1cc(=O)n(-c2ccccn2)[nH]1	-1	-1	117*	-4	118*	100*
Cc1ccc2c(c1)-c1onc(C(=O)Nc3ccccc3F)c1CO2	3	0	6	0	.	.
O=C(CO)N/N=C\c1c(F)cccc1Cl	0	0	13	31	.	.
O=C(Cc1ccc(Cl)cc1)NC(=S)Nc1nc(-c2ccccc2)cs1	1	0	2	-12	.	.
O=C(NCc1ccc2c(c1)OCO2)C1(S(=O)(=O)c2ccc(Cl)cc2)CC1	1	0	88*	10	-2	-4
CC1=C(C(=O)N2CCC3(CC2)OCCO3)C2(CCCCC2)OC1=O	0	0	0	-3	.	.
CCOc1ccccc1C(=O)Nc1ccc2c(c1)C(=O)Nc1ccccc1O2	4	0	53*	-2	-7	-10
c1cc(CN2CCN(C3CCCC3)CC2)ccn1	-1	1	79*	4	7	14
CCOc1ccccc1CN1CCN(S(=O)(=O)CC)CC1	1	0	29	7	.	.
Fc1ccc(CN2CCN(Cc3ccncc3)CC2)cc1	-1	1	83*	14	6	9
O=C1c2c(O)cccc2Cc2cccc(O)c21	-1	0	86*!	0	116*	-23	AlphaScreen DR=>6.5
CN(C)CCCNCC(=O)c1c(-c2ccccc2)n(C)c2ccccc12	0	1	51*	-12	-7	8
CCCCCc1ccc(OC(=O)C2CCCC(C(=O)Oc3ccc(CCCCC)cc3)C2)cc1 (configuration not stated)	0	0	11	5	.	.
CN1CCC(=NNc2nc3ccccc3[nH]2)CC1	-1	0	53*	-26	8	2
COc1ccc(NC(C)=O)cc1S(=O)(=O)NCCC(c1ccccc1)c1ccccc1	2	0	3	14	.	.
COc1cc(OC)c(OC)cc1CN1CCN(Cc2ccc(OC)c(OC)c2OC)CC1	0	0	59*	-1	2	-2
Cc1ccc(C)c(N2CCN(CCCNC(=O)Nc3ccccc3)CC2)c1	1	0	1	-1	.	.
Cc1cc(NC(=O)CN2CCN(c3ccc(F)cc3)CC2)no1	0	0	54*	-1	4	3
COc1ccc(CNS(=O)(=O)c2ccc(C3CNC(=O)C3)cc2)cc1 (configuration not stated)	0	1	9	12	.	.
CCC(C)NC(=O)CSc1nc(NCCc2ccccc2)c2ccccc2n1 (configuration not stated)	0	0	-1	3	.	.
CSc1ccc(NC(=O)C2CC23CCN(Cc2coc4ccc(C)cc4c2=O)CC3)cc1 (configuration not stated)	1	0	4	0	.	.
COc1ccc2cc(S(=O)(=O)NCc3ccccc3)ccc2c1	0	0	7	0	.	.
